Data reported in article PMC4336329 (PLoS ONE, 2015).
Out of some 310,000 compounds screened, about 14,000 (4.5%) showed an effect of 50% or more. The effect is printed as a negative number. The sample holds strong results, similar compounds and a random draw of the others, so the mix is not that of the screen.

Each compound was assayed against human ether-à-go-go-related gene (hERG) potassium channel (human, UniProt Q12809) (assay: primary screen, population patch clamp on CHO cells stably expressing hERG; higher = less effect of the substance).
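Further: peak tail current of the secondary pulse compared with the same well before compound.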

Sequence of human ether-à-go-go-related gene (hERG) potassium channel (Q12809 whole entry, looked up): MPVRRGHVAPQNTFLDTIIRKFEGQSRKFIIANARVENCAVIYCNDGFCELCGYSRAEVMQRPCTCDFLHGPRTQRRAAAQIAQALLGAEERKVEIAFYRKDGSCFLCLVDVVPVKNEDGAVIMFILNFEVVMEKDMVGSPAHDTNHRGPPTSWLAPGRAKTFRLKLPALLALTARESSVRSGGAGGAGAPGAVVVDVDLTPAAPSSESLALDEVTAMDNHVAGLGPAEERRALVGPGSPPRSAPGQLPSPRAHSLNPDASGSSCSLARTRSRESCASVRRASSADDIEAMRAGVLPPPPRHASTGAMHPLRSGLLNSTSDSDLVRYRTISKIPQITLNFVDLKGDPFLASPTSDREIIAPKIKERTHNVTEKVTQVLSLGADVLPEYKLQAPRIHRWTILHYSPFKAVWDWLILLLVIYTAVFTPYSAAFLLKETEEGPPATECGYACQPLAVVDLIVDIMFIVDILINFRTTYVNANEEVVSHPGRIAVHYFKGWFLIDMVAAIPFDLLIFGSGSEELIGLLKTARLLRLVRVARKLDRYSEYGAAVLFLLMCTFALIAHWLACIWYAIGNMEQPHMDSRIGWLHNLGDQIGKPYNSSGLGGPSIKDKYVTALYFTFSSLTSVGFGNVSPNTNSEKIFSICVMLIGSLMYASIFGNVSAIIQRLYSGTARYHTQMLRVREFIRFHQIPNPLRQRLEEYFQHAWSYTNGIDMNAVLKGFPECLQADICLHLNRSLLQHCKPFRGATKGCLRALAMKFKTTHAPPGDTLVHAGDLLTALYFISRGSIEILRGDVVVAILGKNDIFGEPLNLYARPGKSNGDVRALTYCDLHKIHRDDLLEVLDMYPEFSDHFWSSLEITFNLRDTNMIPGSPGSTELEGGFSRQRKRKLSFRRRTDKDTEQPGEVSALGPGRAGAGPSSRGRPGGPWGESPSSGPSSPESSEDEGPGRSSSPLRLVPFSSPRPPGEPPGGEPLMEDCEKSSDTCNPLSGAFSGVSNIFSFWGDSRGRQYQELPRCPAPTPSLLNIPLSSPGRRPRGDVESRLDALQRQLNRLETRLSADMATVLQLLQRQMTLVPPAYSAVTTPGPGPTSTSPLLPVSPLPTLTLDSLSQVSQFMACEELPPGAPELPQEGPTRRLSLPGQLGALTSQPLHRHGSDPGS

SMILES | hERG current change (%, negative = inhibition) at 10uM
CCCC(=O)N1CCC(CCC(=O)NC2CC2)CC1 | 7.63%
Cc1cc2cc(CN(Cc3ccc4c(c3)OCO4)C(=O)c3ccco3)c(=O)[nH]c2cc1C | -25%
O=C(COc1ccc(S(=O)(=O)NC2CCCCC2)cc1)NC1CCCC1 | -8.19%
CCS(=O)(=O)N1CCCC(C(=O)NC2CCC(C)CC2)C1 (centres unmarked) | 6.05%
S=C(NCCN1CCOCC1)Nc1ccc(Cl)cc1Cl | -18%
CCOC(=O)CC1(c2ccccc2)CCOC(C)(C)C1 (centres unmarked) | 10.2%
COc1ccccc1N1CCN(C(=O)C2CCCN(S(=O)(=O)c3ccc(C)cc3)C2)CC1 (centres unmarked) | -38.3%
Cn1cccc1/C=C1\SC(=S)N(NC(=O)c2ccccc2Cl)C1=O | 1.91%
O=C(COC(=O)c1cccnc1Nc1ccccc1F)NCCN1C(=O)CSC1=O | -27.7%
Cc1cc2nc3n(c2cc1C)CC1CC(C(=O)NCc2ccccc2)N(C)C31 (centres unmarked) | -31.4%
Cc1cc(NC(=O)c2cccc(Oc3ccccc3)c2)n[nH]1 | 1.16%
S=C(Nc1cccc(Cl)c1)NC1CC2CCCC(C1)N2C1CCCC1 (centres unmarked) | 19%
O=C(CCN1c2ccccc2Sc2ccccc21)OCc1nnc(-c2ccccc2)o1 | 5.92%
Cc1ccc(C2CC(=O)C(C=NCCN3CCN(C(=S)Nc4ccc(F)cc4)CC3)=C(O)C2)cc1 (centres unmarked) | -58.6%
COC(=O)c1cn(S(=O)(=O)c2ccccc2)c2ccccc12 | 13%
CC1(C)CC(=O)C(C=NCCN2CCN(C(=S)Nc3ccccc3)CC2)=C(O)C1 | -11.3%
CCN(C(=O)CN1CCN(S(=O)(=O)c2ccccc2C(F)(F)F)CC1)c1c(N)n(Cc2ccccc2)c(=O)[nH]c1=O | 13.6%
Cc1cc(=O)cc(C)n1-c1ccc(F)cc1F | 0.384%
c1csc(-c2nc3ccccn3c2NC2CCCCC2)c1 | 8.81%
CC(C)=CCN1CCN(Cc2cccn2-c2ccccn2)CC1CCO (centres unmarked) | -55.4%
OC1(c2ccc3c(c2)OCO3)CCN(Cc2ccc(F)cc2)CC1 | -51.4%
O=C(CSc1nc2c(sc3ccccc32)c(=O)n1Cc1ccccc1)NCC1CCCO1 (centres unmarked) | 16.8%
NC(=O)c1ccc(-c2noc(-c3cccc(Cl)c3)n2)cc1 | 19.4%
Cc1occc1C(=O)N/N=C/c1ccc(-c2cccc([N+](=O)[O-])c2)o1 | 1.37%
CCc1ccccc1NC(=S)N(CCN1CCCCC1)Cc1ccco1 | -46.7%
Cc1ccccc1N1CCN(C(=S)c2ccc(-c3ccc([N+](=O)[O-])cc3)o2)CC1 | 20.2%
CCCn1c2ccccc2c2cnn(CC(=O)N3CCN(C4CCCCC4)CC3)c(=O)c21 | -72.6%

SMILES | hERG current change (%, negative = inhibition) at 10uM
COc1cc2c(OC(C)=O)c3c(c(-c4ccc5c(c4)OCO5)c2cc1OC)C(=O)OC3 | 15.4%
O=C(NC(=S)N1CCN(c2ccc([N+](=O)[O-])cc2)CC1)c1ccccc1F | -25.8%
COc1ccccc1NC(=O)CN1CCN(CC(=O)Nc2ccc(OCc3ccccc3)cc2)CC1 | -25.1%
CC(=O)c1c(NCCc2ccccc2)nc(=S)n(-c2ccccc2)c1C | 7.04%
COc1ccc(C[C@H]2CN3C(=NC[C@@H]3Cc3ccc(O)cc3)N2C[C@H](C)NC(=O)c2ccc(C)c(Br)c2)cc1 | -77.9%
Cc1[nH]n(-c2ccccc2)c(=O)c1C=NCc1ccncc1 | -58.1%
Cc1cc(C)n2cc(CSCc3ccccc3)nc2n1 | -36.9%
CCOC(=O)c1nn(-c2ccc(C)cc2)c(C)c1C(C)=O | 4.57%
CC12CCC(C(N)=O)(c3nc4ccccc4nc31)C2(C)C (centres unmarked) | -4.08%
CC(C)c1ccc(-c2c(C#N)c(N)nc(SCC(=O)N3CCCCCC3)c2C#N)cc1 | 8.56%
CCn1c(SCc2nc(-c3ccccc3)no2)nnc1-c1cccs1 | -61.2%
CCCCNC(=O)/C=C/c1ccc(S(=O)(=O)Nc2ccc(OC)cc2)cc1 | 3.52%
COc1ccc(S(=O)(=O)N2Cc3ccccc3CC2C(=O)N2CCOCC2)cc1 (centres unmarked) | -59.2%
N#CCCN(C(=O)COC(=O)CNC(=O)C12CC3CC(CC(C3)C1)C2)c1ccccc1 | -23.5%
Cc1ccccc1CN(C)CC(=O)NC(C)CCc1ccccc1 (centres unmarked) | -17.2%
Cc1ccccc1OCc1nnc(SCC(=O)O)n1-c1ccccc1 | 14.4%
Cc1cc(C)n2c(SCC(=O)NC3CCCCC3C)nnc2n1 (centres unmarked) | 29.5%
C=CCc1ccc(OCC(O)CO)c(OC)c1 (centres unmarked) | 11.6%
CCc1ccc(OCC2c3cc(OC)c(OC)cc3CCN2C(C)=O)cc1 (centres unmarked) | -11.5%
CCOCCCNC(=O)c1ccc2c(c1)N(CC)C(=O)c1ccccc1S2=O (centres unmarked) | 16.2%
CC(C)CCNC(=O)c1cc(-c2ccco2)nc2ccccc12 | 6.45%
CCOC(=O)c1sc(S(C)(=O)=O)c2c1CCc1conc1-2 | 8.59%
COC(=O)c1ccc(OC)c(-c2c(OC)cc(OC)cc2OC)c1 | -1.49%
C[C@H](O)[C@@]1(O)CC[C@H]2[C@@H]3CC[C@@H]4C[C@H](O)CC[C@]4(C)[C@H]3CC[C@@]21C | -0.0961%
CCOC(=O)C1=C(C)Nc2nc(SCC)[nH]c(=O)c2C1c1ccncc1 (centres unmarked) | -7.65%
N#C/C(=C\C=C\c1ccccc1)c1nc(-c2ccc3c(c2)OCO3)cs1 | -3.96%
COc1ccc(C(CNC(=O)c2cccc(S(=O)(=O)Nc3ccc(C)cc3)c2)N2CCCCC2)cc1 (centres unmarked) | -30.7%

SMILES | hERG current change (%, negative = inhibition) at 10uM
COc1ccc(OC)c(CN2CCN(S(=O)(=O)c3ccccc3)CC2)c1 | -79.2%
COc1ccc(NC(=S)N2CCC(Cc3ccccc3)CC2)cc1OC | -45.3%
COc1ccc(-c2[nH]ncc2CN2CCC(c3ccncc3)CC2)cc1F | -62.7%
COc1ccc(C(O)P(=O)(OCc2ccccc2)c2ccc(N(C)C)cc2)cc1 (centres unmarked) | 15.4%
O=C(CSc1nc(-c2ccccc2)cs1)N1CCN(C(=O)c2ccco2)CC1 | -60.6%
O=C([C@H](O)c1ccccc1)N1CCC[C@H]1CO | 8.33%
O=C(c1cn(Cc2ccccc2)nc1-c1cccnc1)N1CCN(Cc2c(F)cccc2Cl)CC1 | -4.33%
CCCc1[nH]n(-c2ccc(F)cc2)c(=O)c1C=Nc1ccc(C)cc1 | 4.95%
COc1ccc(CNC(=O)C(C)N2C(=O)NC(c3ccccc3)(c3ccccc3)C2=O)cc1 (centres unmarked) | -86.5%
CC(OC(=O)C1CCCCC1)C(=O)Nc1cccc([N+](=O)[O-])c1 (centres unmarked) | -4.48%
CCn1nc(C)c(CN2CCc3c([nH]c4ccccc34)C2c2ccc(F)c(OC)c2)c1C (centres unmarked) | -48.2%
Cc1c(NS(=O)(=O)c2cc(C(=O)NCc3ccco3)cc(Cl)c2Cl)c(=O)n(-c2ccccc2)n1C | -39.5%
CN(CCN1CCOCC1)Cc1nc(-c2ccc(Cl)cc2)no1 | -28.1%
Cc1cc(NCCCN)nc(-c2ccccc2O)n1 | 10%
CCOC(=O)c1sc(NC(=O)c2cc(S(=O)(=O)N3CCOCC3)ccc2C)nc1C | -60.9%
C=CCN1C(=O)C(Cc2ccccc2)SC1=Nc1ccc(C(=O)O)cc1 (centres unmarked) | -3.37%
Cc1cc(C)n(-c2ccc(NC(=O)C3CCN(Cc4ccc(C)o4)CC3)cc2)n1 | -16.6%
CN1CCC(N(C)C(=O)/C=C/c2cn(-c3ccccc3)nc2-c2cccs2)CC1.Cl | -22.3%
CCn1cc(C(=O)NCCCOC)c(=O)c2cc(S(=O)(=O)N3CCCC3)ccc21 | -4.05%
COCCNC(=O)c1nn2cccnc2c1Cl | -11.3%
CC(C)C[C@H](NC(=O)c1cc2cc(Cl)ccc2n1C)C(=O)N1CCC(C(=O)O)CC1 | 13.5%
O=C(COC(=O)c1cc([N+](=O)[O-])ccc1N1CCOCC1)c1ccc(Br)cc1 | -44.6%
CN1C(=O)c2c(sc3c2CC(C)(C)SC3)N2CCN=C12.Cl | -72.6%
COc1ccc(OCC(O)Cn2ccnc2C)cc1 (centres unmarked) | 5.09%
Cc1noc(C)c1S(=O)(=O)N1CCCC(C(=O)Nc2ccc(Cl)cn2)C1 (centres unmarked) | -26%
OC(C#CCN1CCCC1)(c1ccccc1)c1cccc(F)c1 (centres unmarked) | -16.7%
